Potency, outcome and max activation data for nine compounds are collected here from PubChem BioAssay (Tox21).

A number with no mark means an inactive call. Inconclusive results are not listed. Activity calls are given as the source filed them. Unless noted, the call rests on the fitted dose curve; in most records, active means well fitted curve in the direction sought with a large enough effect in the repeat runs; inconclusive means weak or mixed curves; inactive means no such curve, though single readings can be large; an effect the other way counts as inactive or inconclusive.

The target in assay [1] is Progesterone receptor (Homo sapiens) (UniProt P06401). Nature of the assay: qHTS assay to identify small molecule agonists of the progesterone receptor (PR) signaling pathway (AID 1346784; calls by dose curve; further: nearly all actives have a fitted effect of over 30% in size). Summed up:
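PR-UAS-bla HEK 293T cells carrying a UAS-driven beta-lactamase reporter were seeded in medium with 2% charcoal-stripped FBS, preincubated 6 hr at 37C, then exposed to compounds in DMSO for 16 hr; agonism was read by LiveBLAzer B/G FRET fluorescence.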
(In general: In qHTS, concentration-response curves come from the screen itself.)

Assay [2] is described as follows: qHTS assay to identify small molecule agonists of the TGF-beta/Smad signaling pathway - cell viability counter screen (AID 1346829). Further: top concentration of the series differs between compounds; nearly all actives have a fitted effect of over 45% in size. Summed up: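 Cytotoxicity counter screen: CellTiter-Glo luminescence (30 min, room temperature) measured in the SBE-bla HEK 293T reporter wells after 5 hr compound treatment at 37 C and the 2 hr substrate step.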
Assay [3] addresses Thyrotropin-releasing hormone receptor (Homo sapiens) (UniProt P34981). As to the kind of experiment: qHTS assay to identify small molecule antagonists of the thyrotropin-releasing hormone receptor (TRHR) signaling pathway (AID 1346877; active means well fitted inhibition curve with a large enough effect in the repeat runs, not every such curve was filed as active; further: series mostly up to about 51 µM). In short, it runs like this: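 Screening used HEK293 cells engineered with TRHR, with a brief 5 min room-temperature compound exposure preceding addition of TRH to 1 nM. The read-out was kinetic calcium-dye fluorescence, concentration-response from 15 doses in triplicate.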

The target is the same in assay [4]. As to the kind of experiment: qHTS assay to identify small molecule agonists of the thyrotropin-releasing hormone receptor (TRHR) signaling pathway (AID 1346891; calls by dose curve; further: series mostly up to about 58 µM). In short, it runs like this:
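TRHR-expressing HEK293 cells were plated 18 h at 37 °C/5% CO2, loaded with calcium dye 2 h at 37 °C, then given compound in DMSO; fluorescence was read kinetically for 3 min at 1 s intervals.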

Assay [5] can be described thus: Human pregnane X receptor (PXR) small molecule agonists, qHTS cell viability counter screen (AID 1346977). Further: nearly all actives have a fitted effect of over 50% in size. Summed up: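 PXR-Luc HepG2 cells in medium with 5% charcoal-stripped FBS were pre-incubated 5hr, then exposed to compounds for 24hr at 37C. Viability was read in the same wells by CellTiter-Fluor fluorescence, reagent added after 23hr with a 1hr incubation.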

The nature of assay [6]: Caspase-3/7 induction in HepG2 cells by small molecules, qHTS assay (AID 1346978). Further: nearly all actives have a fitted effect of over 15% in size. In short, it runs like this: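 Caspase-3/7 induction was measured by Caspase-Glo 3/7 luminescence (30 min, room temperature) after a 17 hr compound exposure of wild-type HepG2 cells seeded at 2,000 per well and pre-incubated 5 hr.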
A short description of assay [7]: Caspase-3/7 induction in CHO-K1 cells by small molecules, qHTS assay (AID 1346980). Further: nearly all actives have a fitted effect of over 15% in size. In short, it runs like this:
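Luminescent Caspase-Glo 3/7 read (30min, room temperature) quantified apoptosis induction. Cells were wild-type CHO-K1, treated with compound for 17hr at 37 C and 5% CO2.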

Assay [8] is described as follows: Caspase-3/7 induction in HepG2 cells by small molecules, qHTS cell viability counter screen (AID 1346981). Further: series mostly up to about 92 µM; nearly all actives have a fitted effect of over 30% in size. Summed up: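 Multiplexed with the caspase-3/7 assay: HepG2 cells, 16 hr compound treatment, CellTiter-Fluor viability detection by fluorescence.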
The target of assay [9] is Nuclear receptor subfamily 1 group I member 2 (Homo sapiens) (UniProt O75469). Nature of the assay: Human pregnane X receptor (PXR) small molecule agonists, qHTS assay (AID 1346982). Further: nearly all actives have a fitted effect of over 35% in size. Further: potency means the concentration at half of the fitted maximal effect. In short, it runs like this: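 We seeded PXR-Luc HepG2 cells in assay medium containing 5% charcoal-stripped FBS, added compounds 5 hr later, incubated 24 hr, and read luminescence with ONE-Glo reagent.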

Assay [10] concerns the target Cytochrome P450 2D6 (Homo sapiens) (UniProt P10635). Nature of the assay: Cytochrome P450 Family 2 Subfamily D Member 6 (CYP2D6) small molecule antagonists: luciferase reporter qHTS assay (AID 1671196). Further: series mostly up to about 120 µM; nearly all actives have a fitted effect of over 50% in size. Summed up: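 Luminescence (RLU), read 20 min after detection reagent, indicated CYP2D6 conversion of proluciferin to luciferin during a 1 h NADPH-dependent reaction at room temperature.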
On the technique in general: Reporter assays use an easily measured gene product as a stand-in for the process of interest.

In assay [11] the target is Cytochrome P450 2C19 (Homo sapiens) (UniProt P33261). As to the kind of experiment: Cytochrome P450 Family 2 Subfamily C Member 19 (CYP2C19) small molecule antagonists: luciferase reporter qHTS assay (AID 1671197). Further: nearly all actives have a fitted effect of over 65% in size. Further: potency means the concentration at half of the fitted maximal effect. In short, it runs like this:
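Luminescent readout of CYP2C19 activity: luciferin product detected 20 min after adding detection reagent. Before that, compound and enzyme-substrate mix preincubated 10 min at room temperature; NADPH-regenerating system started a 1 h, 37C reaction. Ketoconazole as positive control.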

Assay [12] addresses Progesterone receptor (Homo sapiens) (UniProt P06401). Nature of the assay: qHTS assay to identify small molecule antagonists of the progesterone receptor (PR) signaling pathway (AID 1346795; active means well fitted inhibition curve with a large enough effect in the signal ratio in the repeat runs, not every such curve was filed as active; the % refers to the signal ratio; further: potency means the concentration at half of the fitted maximal effect). In short, it runs like this: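 PR-UAS-bla HEK293T cells carrying a UAS-driven beta-lactamase reporter were plated in medium with 2% charcoal-stripped FBS and rested 6 hr at 37C. Compounds were added with 1 nM R5020 (final) for 16 hr, then FRET substrate loaded 2 hr at room temperature.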

Assay [13] is described as follows: qHTS assay to identify small molecule antagonists of the progesterone receptor (PR) signaling pathway - cell viability counter screen (AID 1346798). Further: series mostly up to about 92 µM; nearly all actives have a fitted effect of over 50% in size. In short, it runs like this:
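PR-UAS-bla HEK293T cells in medium with 2% charcoal-stripped FBS were treated with compounds plus R5020 for 16 hr at 37C. Cell viability was then read by CellTiter-Glo luminescence after 30 min at room temperature in the same wells.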

A short description of assay [14]: qHTS assay to identify small molecule agonists of the progesterone receptor (PR) signaling pathway - cell viability counter screen (AID 1346799; calls by dose curve; further: nearly all actives have a fitted effect of over 45% in size). In short, it runs like this: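 PR-UAS-bla HEK293T cells, 3,000 per well in medium with 2% charcoal-stripped FBS, were preincubated 6 hr at 37C, then exposed to compounds for 16 hr; viability was read as CellTiter-Glo luminescence after 30 min at room temperature.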

A short description of assay [15]: qHTS assay to identify small molecule antagonists of the TGF-beta/Smad signaling pathway - cell viability counter screen (AID 1346824). Further: nearly all actives have a fitted effect of over 50% in size. Summed up: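 Cytotoxicity counter-screen run in the same wells as the beta-lactamase Smad reporter read: CellTiter-Glo luminescence after 30 min at room temperature. HEK 293T SBE-bla cells had 5 hr compound exposure at 37 C with TGF-beta1 (0.25 ng/mL stock).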

The nature of assay [16]: qHTS assay to identify small molecule agonists of the TGF-beta/Smad signaling pathway (AID 1346859; active means well fitted activation curve with a large enough effect in the signal ratio in the repeat runs, not every such curve was filed as active; the % refers to the signal ratio; further: series mostly up to about 77 µM). Summed up: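 HEK 293T cells stably carrying a beta-lactamase reporter driven by the Smad binding element were seeded overnight, exposed to DMSO-dissolved compounds for 5 hr at 37 C, 5% CO2, then loaded with FRET substrate for 2 hr at room temperature.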
A short description of assay [17]: Caspase-3/7 induction in CHO-K1 cells by small molecules, qHTS cell viability counter screen (AID 1346979). Further: nearly all actives have a fitted effect of over 35% in size. Further: potency means the concentration at half of the fitted maximal effect. Summed up:
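Wild-type CHO-K1 cells were seeded at 1,500 per well, rested 5hr at 37 C, then exposed to compounds in DMSO. After 16hr, CellTiter-Fluor reagent was added and fluorescence read 1hr later as the viability measure.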

Assay [18] concerns the target Nuclear receptor subfamily 1 group I member 2 (Rattus norvegicus) (UniProt Q9R1A7). As to the kind of experiment: Rat pregnane X receptor (rPXR) activation by small molecules, qHTS assay (AID 1346983). Further: nearly all actives have a fitted effect of over 20% in size. The settings on record: rPXR luciferase reporter cells, One-Glo luminescence, 24 h; stronger effect = higher value. Summed up:
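Luminescent readout (One-Glo luciferase, 30 min room temperature) followed 24 hr compound treatment at 37 C of rPXR cells plated 2,000 per well and preincubated 5hr; qHTS format with compounds delivered in DMSO.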

For assay [19], the target named is Nuclear receptor subfamily 1 group I member 2 (Homo sapiens) (UniProt O75469). Nature of the assay: CYP3A4 induction through human pregnane X receptor (PXR) by small molecules, qHTS assay (AID 1346984). Further: nearly all actives have a fitted effect of over 40% in size. Summed up: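 qHTS, concentration-response format: HepG2 DPX-2 line, PXR/CYP3A4-luc. Exposure 24 h, 37C. Substrate Luciferin-IPA 3uM final, 3 h. Detection One-Glo, 30 min RT.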

For assay [20] the target is unchanged. Nature of the assay: Human pregnane X receptor (PXR) activation by small molecules, qHTS assay (AID 1346985). Further: nearly all actives have a fitted effect of over 40% in size. Summed up: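 DPX-2 cells (HepG2 co-transfected with a PXR response element and a CYP3A4-promoter luciferase construct) were seeded at 2,000 per well, rested 5 hr at 37C, then exposed to DMSO-dissolved compounds for 24 hr. Activation was read as luciferase luminescence.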
On the % scale 0 is the no-effect control and ±100 the full control effect.

Sequence of Thyrotropin-releasing hormone receptor (Homo sapiens) (P34981 whole entry, looked up): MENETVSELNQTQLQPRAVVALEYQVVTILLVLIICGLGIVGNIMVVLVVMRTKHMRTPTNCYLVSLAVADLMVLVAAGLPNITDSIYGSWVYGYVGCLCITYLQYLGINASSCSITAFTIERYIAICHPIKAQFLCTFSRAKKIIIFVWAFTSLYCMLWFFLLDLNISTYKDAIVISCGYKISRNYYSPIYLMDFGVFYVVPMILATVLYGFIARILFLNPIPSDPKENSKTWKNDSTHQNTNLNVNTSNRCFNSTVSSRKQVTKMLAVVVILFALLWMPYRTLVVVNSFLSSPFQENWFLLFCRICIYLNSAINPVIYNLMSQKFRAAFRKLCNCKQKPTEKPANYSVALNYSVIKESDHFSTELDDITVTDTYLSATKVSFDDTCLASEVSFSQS
Sequence of Cytochrome P450 2C19 (Homo sapiens) (P33261 whole entry, looked up): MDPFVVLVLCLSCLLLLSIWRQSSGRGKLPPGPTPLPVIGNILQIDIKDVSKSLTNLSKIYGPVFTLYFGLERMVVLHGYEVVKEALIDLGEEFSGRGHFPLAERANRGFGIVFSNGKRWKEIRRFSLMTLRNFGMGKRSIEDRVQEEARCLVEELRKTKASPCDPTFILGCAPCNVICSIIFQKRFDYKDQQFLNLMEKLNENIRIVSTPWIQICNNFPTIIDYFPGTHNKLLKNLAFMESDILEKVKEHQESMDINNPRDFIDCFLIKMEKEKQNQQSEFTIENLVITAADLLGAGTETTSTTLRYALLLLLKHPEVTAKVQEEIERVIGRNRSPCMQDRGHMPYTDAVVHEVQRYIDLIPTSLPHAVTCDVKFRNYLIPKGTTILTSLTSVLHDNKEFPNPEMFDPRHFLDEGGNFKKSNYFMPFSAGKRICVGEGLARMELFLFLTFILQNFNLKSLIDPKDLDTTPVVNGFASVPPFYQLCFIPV
Sequence of Cytochrome P450 2D6 (Homo sapiens) (P10635 whole entry, looked up): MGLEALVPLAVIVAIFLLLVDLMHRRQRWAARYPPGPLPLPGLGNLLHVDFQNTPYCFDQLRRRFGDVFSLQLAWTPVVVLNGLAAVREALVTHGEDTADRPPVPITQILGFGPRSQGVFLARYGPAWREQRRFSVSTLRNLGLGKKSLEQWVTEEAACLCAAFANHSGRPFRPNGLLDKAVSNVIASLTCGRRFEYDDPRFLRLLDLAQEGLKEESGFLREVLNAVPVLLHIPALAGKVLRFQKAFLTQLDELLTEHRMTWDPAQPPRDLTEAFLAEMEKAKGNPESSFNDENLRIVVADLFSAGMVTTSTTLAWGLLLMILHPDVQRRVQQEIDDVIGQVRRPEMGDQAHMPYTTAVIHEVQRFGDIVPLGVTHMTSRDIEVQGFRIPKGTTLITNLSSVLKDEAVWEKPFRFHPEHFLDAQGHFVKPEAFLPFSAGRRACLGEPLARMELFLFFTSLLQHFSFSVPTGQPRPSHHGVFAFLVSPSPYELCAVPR
Sequence of Nuclear receptor subfamily 1 group I member 2 (Homo sapiens) (O75469 whole entry, looked up): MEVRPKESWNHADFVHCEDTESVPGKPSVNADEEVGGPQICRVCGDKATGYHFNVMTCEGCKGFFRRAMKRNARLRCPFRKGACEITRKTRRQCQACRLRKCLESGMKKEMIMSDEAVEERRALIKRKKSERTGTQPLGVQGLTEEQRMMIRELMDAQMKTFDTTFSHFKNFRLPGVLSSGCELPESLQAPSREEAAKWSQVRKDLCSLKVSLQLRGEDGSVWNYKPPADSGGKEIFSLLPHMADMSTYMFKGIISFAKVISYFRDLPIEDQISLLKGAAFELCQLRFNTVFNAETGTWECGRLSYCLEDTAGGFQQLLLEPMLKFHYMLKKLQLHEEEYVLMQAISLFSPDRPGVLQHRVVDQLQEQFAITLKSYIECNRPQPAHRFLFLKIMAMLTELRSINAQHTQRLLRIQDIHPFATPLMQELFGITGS
Sequence of Progesterone receptor (Homo sapiens) (P06401 whole entry, looked up): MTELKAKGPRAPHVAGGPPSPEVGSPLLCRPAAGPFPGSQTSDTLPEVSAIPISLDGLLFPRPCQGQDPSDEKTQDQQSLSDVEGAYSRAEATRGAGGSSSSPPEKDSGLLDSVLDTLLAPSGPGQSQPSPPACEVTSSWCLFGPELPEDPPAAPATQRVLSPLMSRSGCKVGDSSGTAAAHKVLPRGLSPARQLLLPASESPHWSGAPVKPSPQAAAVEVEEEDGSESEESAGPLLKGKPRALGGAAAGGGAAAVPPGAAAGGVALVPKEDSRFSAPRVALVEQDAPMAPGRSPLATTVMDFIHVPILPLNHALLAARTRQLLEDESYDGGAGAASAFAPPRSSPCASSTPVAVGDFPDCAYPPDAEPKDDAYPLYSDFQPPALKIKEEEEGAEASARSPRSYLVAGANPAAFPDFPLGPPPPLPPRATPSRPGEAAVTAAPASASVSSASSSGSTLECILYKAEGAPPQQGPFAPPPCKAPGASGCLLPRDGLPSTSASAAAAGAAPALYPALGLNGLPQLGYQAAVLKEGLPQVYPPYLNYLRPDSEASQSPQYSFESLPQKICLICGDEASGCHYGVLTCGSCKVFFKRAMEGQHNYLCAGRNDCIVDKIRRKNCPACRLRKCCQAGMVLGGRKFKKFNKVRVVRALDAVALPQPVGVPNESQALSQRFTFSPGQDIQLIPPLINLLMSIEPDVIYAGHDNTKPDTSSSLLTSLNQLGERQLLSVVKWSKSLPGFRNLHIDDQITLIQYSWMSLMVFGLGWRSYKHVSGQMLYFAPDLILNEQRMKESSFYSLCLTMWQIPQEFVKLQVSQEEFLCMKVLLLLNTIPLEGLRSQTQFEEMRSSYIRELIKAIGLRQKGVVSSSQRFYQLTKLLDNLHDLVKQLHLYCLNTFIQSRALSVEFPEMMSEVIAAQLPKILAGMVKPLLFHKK
Sequence of Nuclear receptor subfamily 1 group I member 2 (Rattus norvegicus) (Q9R1A7 whole entry, looked up): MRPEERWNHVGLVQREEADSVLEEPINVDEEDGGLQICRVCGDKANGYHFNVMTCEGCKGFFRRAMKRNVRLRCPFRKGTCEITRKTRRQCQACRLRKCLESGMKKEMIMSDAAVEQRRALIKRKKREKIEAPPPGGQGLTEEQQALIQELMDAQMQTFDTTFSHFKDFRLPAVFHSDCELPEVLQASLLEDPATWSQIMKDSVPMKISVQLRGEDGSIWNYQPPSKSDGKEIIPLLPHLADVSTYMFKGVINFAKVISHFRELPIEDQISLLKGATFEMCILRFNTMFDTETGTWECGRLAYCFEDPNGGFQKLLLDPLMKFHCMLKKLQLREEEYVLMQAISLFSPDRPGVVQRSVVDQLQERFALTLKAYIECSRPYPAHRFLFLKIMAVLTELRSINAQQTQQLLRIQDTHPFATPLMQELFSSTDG

For the compound `C=C(C)C(=O)OCCNC(C)(C)C`, the Potency entry in assay [1], in assay [5], in assay [6], in [8], in [9] and in [10] was “inactive” in each case. The call in assay [2], in [3], in [4] and in assay [7] was inactive. In addition, the Potency in [11] was 70.9 µM (active).

As to `CC(C)NCC(O)COc1ccc(COCCOC(C)C)cc1` (configuration not stated), the Potency result in assay [12], in assay [13], in [14], in [5], in [6] and in assay [17] was “inactive” in each case. The Potency entry in assay [8], in [9], in assay [19], in assay [20] and in assay [11] was “inactive” each time. For the same compound, the outcome in assay [15], in assay [2], in assay [16], in assay [3], in [4] and in assay [7] was inactive. Besides, the max activation in assay [18] is -3.07%.

Regarding `CC(C)NCC(O)COc1cccc2[nH]ccc12` (configuration not stated), the Potency entry in [13], in [14], in assay [5], in assay [6], in assay [17] and in assay [8] was “inactive” each time. Besides, the call in [2], in assay [16], in assay [3] and in assay [7] was inactive.

Turning to `COCCOC(=O)C1=C(C)NC(C)=C(C(=O)OC(C)C)C1c1cccc([N+](=O)[O-])c1` (configuration not stated), the Potency in assay [12] was 10.6 µM (active); in assay [17], 21.1 µM (active). Besides, the Potency result in [13], in assay [5] and in assay [6] was “inactive” in each case. For the same compound, the outcome in [15], in assay [2], in assay [16], in [3], in assay [4] and in [7] was inactive.

In the case of `C=CCCCCCCCCCCCC`, the Potency entry in assay [13], in assay [14], in assay [5], in [17], in assay [8] and in [9] was “inactive” in each case. The Potency entry in assay [10] and in assay [11] was “inactive” throughout. In addition, the outcome in [15], in [2], in [16], in assay [3] and in assay [7] was inactive.

In the case of `BrCc1cccc(Oc2ccccc2)c1`, the Potency entry in assay [1], in [13], in assay [14], in assay [5] and in assay [6] was “inactive” in each case. Also, the compound was classed as inactive in assay [15], in assay [2], in assay [16], in assay [4] and in [7]. In addition, the Potency in assay [9] is 61.1 µM (active); in assay [11], 7.96 µM (active).

Consider `CCCCCOC(=O)CCC`, for which the Potency result in assay [1], in assay [13], in assay [14], in assay [5], in assay [17] and in [9] was “inactive” in each case. In [11], the Potency entry was “inactive”. The compound was called inactive in assay [15], in assay [2] and in assay [7].

With `O=C(OCc1ccccc1)C(=O)OCc1ccccc1`, the Potency result in assay [1], in [13], in assay [14], in assay [5], in [6] and in assay [8] was “inactive” in each case. The Potency result in assay [9] and in assay [11] was “inactive” throughout. The result in [15], in [2], in assay [16] and in assay [7] was inactive.

Consider `COCCOCCOCCOCCOCCO`, for which the Potency result in assay [1], in [13], in assay [14], in [5], in [6] and in [17] was “inactive” throughout. In addition, the Potency result in assay [8], in [9], in assay [10] and in assay [11] was “inactive” throughout. Also, the result in [15], in [2], in assay [3], in [4] and in [7] was inactive.
